Rab9 promoter act: activates the Rab9 promoter; Huh7 Rab9 promoter-luciferase reporter, luminescence, 24 h; Potency, µM (titrated, usually from 9.22 µM), for inactives: top-dose activation, negative = inhibition, most hits filed as activators; hit rate 2.8% among 320,000; note: % of control where 0% means no effect; nearly all actives have a fitted effect of over 60% in size
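Cell-based reporter: Huh7 stable for Rab9 promoter-driven luciferase, plated in reduced-serum medium with 10% FBS at 1500 cells/well, compound-treated 24 h at 37 °C, luminescence read after 10 min reagent.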
ELG1 repair inh: blocks ELG1-dependent DNA repair in HEK293T cells. HEK293T ELG1-luciferase reporter, luminescence, 16 h; DNA damage induced by 5-fluorouridine. Potency, µM (titrated, usually from 46.1 µM), for the others: at the top dose activity change, negative = inhibition, most hits filed as inhibitors. hit rate 2.3% among 330,000; note: % is set by controls: 0 for no effect and ±100 for the full control effect; nearly all actives have a fitted effect of over 55% in size
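Luminescence from the luciferase reporter, measured 30 min after ONE-Glo reagent at room temperature, was the read-out. Beforehand, 2,000 cells per well were exposed for 16 hr at 37 °C to 5-fluorouridine together with compound or vehicle.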
NPC1 prom act: NPC1 promoter activation; Huh7 NPC1 promoter luciferase reporter, 24 h; AID 485313; Potency, µM (doses to about 9.22 µM), for inactives: at the top dose activation, usual class: activators; hit rate 2.4% among 320,000; note: % of control where 0% means no effect; nearly all actives have a fitted effect of over 60% in size
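In 1536-well qHTS, Huh7 cells harboring an NPC1 promoter–luciferase construct received compound for 24 h; activation was quantified by luminescence following luciferase reagent addition.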
ELG1 genotox: induces genotoxicity in HEK293T cells with luciferase-tagged ELG1 | hit rate 1.3% among 330,000 | HEK293T ELG1-luciferase reporter, luminescence, 16 h | Potency, µM (top dose mostly 46 µM), inactives show at the highest dose activity change, positive = activation, hits mostly activators; note: % of control where 0% means no effect; nearly all actives have a fitted effect of over 60% in size
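HEK293T cells expressing luciferase-tagged ELG1 were exposed to compound or DMSO vehicle for 16 hr at 37 °C and 5% CO2. Luciferase activity was then measured with ONE-Glo after 30 min at room temperature.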
SMN2 splice enh: enhancers of SMN2 splice variant expression; Potency, µM (highest dose often 46.1 µM), for the others: at the top dose activity change, positive = activation, hits mostly activators; HEK293 SMN2-luciferase splicing reporter, luminescence, 30-36 h; hit rate 2.8% among 210,000; note: % of control where 0% means no effect; nearly all actives have a fitted effect of over 55% in size
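qHTS luciferase splicing reporter: luminescence rises when SMN2 exon 7 is included in transfected HEK293 cells. Compound exposure lasted 30-36 h at 37C, with 4.5 mM final sodium butyrate as control, followed by a ONE-Glo read.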
FLuc counter: counter-screen for miR-21 project: firefly luciferase inhibitors or activators; P08659; Potency, µM (highest dose often 57.5 µM), for inactives: top-dose activity change, negative = inhibition, hits mostly inhibitors; purified FLuc, Km substrates, luminescence inhibition; hit rate 6.9% among 360,000;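 note: plate controls were vehicle for no effect and reference inhibitor for full effect; nearly all actives have a fitted effect of over 55% in size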
Target sequence (P08659 whole entry, looked up): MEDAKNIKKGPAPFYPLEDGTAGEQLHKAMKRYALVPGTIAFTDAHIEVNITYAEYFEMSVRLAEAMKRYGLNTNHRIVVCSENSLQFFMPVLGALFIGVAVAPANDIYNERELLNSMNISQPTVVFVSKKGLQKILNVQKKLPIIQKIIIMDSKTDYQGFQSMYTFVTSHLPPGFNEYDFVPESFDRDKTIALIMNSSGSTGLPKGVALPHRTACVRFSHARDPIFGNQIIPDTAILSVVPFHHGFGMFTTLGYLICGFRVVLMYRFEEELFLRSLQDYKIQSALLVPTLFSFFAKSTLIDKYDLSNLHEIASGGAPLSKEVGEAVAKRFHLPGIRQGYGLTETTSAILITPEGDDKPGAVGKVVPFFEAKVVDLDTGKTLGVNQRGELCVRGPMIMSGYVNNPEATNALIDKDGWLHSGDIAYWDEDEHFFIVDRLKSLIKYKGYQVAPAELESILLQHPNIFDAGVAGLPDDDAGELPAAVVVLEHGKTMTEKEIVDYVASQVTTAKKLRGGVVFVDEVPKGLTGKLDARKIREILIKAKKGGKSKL
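Purified P. pyralis luciferase, 10 nM final, with Km-level 10 uM D-luciferin and 10 uM ATP in 50 mM Tris acetate pH 7.5, 10 mM Mg acetate, 0.01% Tween-20, 0.05% BSA; 6-point qHTS titration about 60 µM downward; luminescence read.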
Active calls of the source: *; ? = inconclusive; nt = no result given; [ ] = dose if it differs, or a comment. Compounds with a hit are over-represented: about 9.4% of the library has one in this group of screens. Calls come from the whole dose curve; as a rule, active = well fitted curve in the direction sought with a large enough effect; inconclusive = small, poorly fitted or top-dose-only effect, or another doubt; inactive = no such curve, though single readings can be large; an effect the other way counts as inactive or inconclusive. Potency is the fitted concentration of half-maximal effect.

SMILES	Rab9 promoter act	ELG1 repair inh	NPC1 prom act	ELG1 genotox	SMN2 splice enh	FLuc counter
O=C(CSc1nc(O)c(Cc2ccccc2)c(=O)[nH]1)Nc1nnc(SCc2ccccc2)s1	11%	-6%	-5%	2%	nt	11µM*
Oc1ccc2c(c1)OCO2	nt	nt	nt	nt	0%	nt
CCOC(=O)CSc1nc(N)c(C#N)cc1C#N	8%	?	18%	12%	?	-9%
CCN(CC)CCCC(C)n1c(-c2ccccc2)nc2c(N3CCOCC3)nc(C)nc21 (stereo not given)	nt	nt	nt	nt	-3%	nt
CCOC(=O)c1cc2c(=O)n3ccccc3nc2n(Cc2ccco2)c1=NC(=O)c1c(F)cccc1Cl	nt	nt	nt	nt	-1%	1%
CCN(CC)C(=O)CSc1nc(-c2ccccc2)cc(-c2ccc(OC)cc2)c1C#N	nt	nt	nt	nt	-9%	17µM*
CCN(C(=O)CCc1nc(-c2ccc(C)cc2)no1)c1cccc(C(F)(F)F)c1	nt	nt	nt	nt	-13%	-8%
CCOc1ccc(NC(=O)CC2C(=O)N(c3ccc(C)cc3)C(=O)N2Cc2ccc(OC)cc2)cc1 (stereo not given)	nt	nt	nt	nt	-2%	-12%
CCSc1nnc(NC(=O)c2cc3c(s2)CCCC3)s1	1.6µM*	?	2.5µM*	7%	?	?
O=c1cnc2cnc(Oc3ccccc3)nc2n1CCc1ccccc1	nt	nt	nt	nt	-3%	nt
CCc1ccc(C(=O)c2cn(CC(=O)Nc3ccc4c(c3)OCCO4)c3ccc(C)cc3c2=O)cc1	nt	nt	nt	nt	1%	-2%
Cc1ccccc1C(=O)Nc1nnc(SCC(=O)NC2CC2)s1	2.2µM*	?	2.5µM*	?	nt	8.5µM*
Cc1ccc(Cn2cc(SCC(=O)Nc3nccs3)c3ccccc32)cc1	?	?	?	?	2%	?
CC1=NN(C(N)=S)C(=O)C1N=Nc1ccccc1 (stereo not given)	25%	?	-50%	?	24%	24µM*
Cc1ccc(Nc2nc3ccccc3[nH]2)nc1	2.8µM*	?	2.8µM*	?	11µM*	13µM*
CCN(CC)c1ccc(NC(=O)c2ccccc2OCC(=O)OC)cc1	19%	11%	17%	-1%	12%	21µM*
COC(=O)CSc1ccc2c(N)c(C(=O)OC)sc2c1	2%	9%	-2%	0%	?	19µM*
CCOc1ccc2ncc3c(-c4cccc(OC)c4)nn(-c4ccccc4)c3c2c1	nt	nt	nt	nt	-2%	-6%
COC(=O)c1ccc(-c2nc(O)c(C)s2)cc1	0%	13%	-4%	11%	3%	9.5µM*
CCOc1ccc(CNC(=O)c2ccc(Sc3ccc(C)cc3)c(N)c2)cc1OC	nt	nt	nt	nt	nt	-19%
CCOC(=O)N1CCc2c(sc3c2c(=O)n(Cc2ccccc2)c(=O)n3CC(=O)Nc2ccc(F)cc2)C1	nt	nt	nt	nt	8%	-2%
COC(=O)C1C(=O)c2c([nH]c(C(=O)OC3CCCC3)c2C)CC1C (stereo not given)	nt	nt	nt	nt	14µM*	2.4µM*
Cc1ccc(Nc2nc(-c3ccc(F)cc3)cs2)nc1	4µM*	?	3.5µM*	?	nt	4.3µM*
COc1ccc2oc(=O)c(C(=O)Nc3cccc(C(C)=O)c3)cc2c1	?	?	28%	8%	nt	4.8µM*
CCOc1ccc(OCCC(=O)OCC(=O)Nc2ccc3c(c2)OCO3)cc1	1%	?	-1%	3%	nt	24µM*
O=C(Nc1ccc(SC(F)F)cc1)C1=COCCO1	1µM*	?	1.3µM*	2.6µM*	11µM*	4.8µM*
CCN(CC)C(=O)CSc1ncnc2c(-c3cccs3)nsc12	3.2µM*	?	?	11%	13%	-12%[2.3 µM]
O=C(NC1CCCCC1)c1ccc2c(c1)N(Cc1ccccc1Cl)C(=O)c1ccccc1S2	nt	nt	nt	nt	nt	-7%
Cc1cccc(OCC(=O)O/N=C(\N)c2ccccn2)c1	14%	?	27%	?	?	17µM*
Cc1cccc(-n2ccnc2SCC(=O)Nc2cccc3ccccc23)c1	nt	nt	nt	nt	nt	-3%
